# Results: PubChem BioAssay (NCI)
# The panel holds about 83,000 compounds, 20% with a hit somewhere; the sample as a whole holds those more often.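 Plates (96-well) were seeded with cells, treated with compound at one concentration, and incubated for 48 hours before percent growth was determined.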 Values without a mark were called inactive. Active and inactive are the calls of the source. How the source made its calls: active means growth percent below 10; inactive means the rest.
# System: SK-MEL-28 melanoma
# Experiment: NCI-60 one-dose screen, 48 h (100 = growth as untreated, 0 = no growth, -100 = all killed)
# Conditions: 10 µM
row,SMILES,growth
1,COc1ccc(C2NCCc3c2[nH]c2ccccc32)cc1CN1CCN(c2ccc(F)cc2)CC1 (stereo not drawn),67.9%
2,CNCCNc1nc2ccccc2c2c(=O)c3cccc(OC)c3sc12,62.3%
3,COc1cc(/C=C/C(=O)c2ccc(Cl)cc2)cc(CN2CCCCC2)c1O,97.9%
4,COc1ccc(-n2c(C(O)c3ccccc3)nn(CN3CCOCC3)c2=S)cc1 (stereo not drawn),89.2%
5,O=C(c1nc2ccccc2[nH]1)C1C(c2cccc([N+](=O)[O-])c2)C2CC3CCCCC3N2[C@@]12C(=O)Nc1cc(Cl)ccc12 (stereo partly drawn),55.3%
6,NC(CCl)=NCCC[C@H](N)C(=O)O,107%
7,CCOC(=O)c1ccc2[nH]c(-c3ccccc3)cc(=O)c2c1,109%
8,COc1ccc(-c2nsc3c2NC(=O)CC3c2cccc(OC)c2)cc1 (stereo not drawn),45.3%
9,CCN(CC)CCCNc1ccnc2cc3ccccc3cc12,65.3%
10,Cn1cc([C@@H]2Nc3ccc4[nH]ncc4c3[C@H]3[C@H]4CCC(C4)[C@H]32)c(C(F)(F)F)n1,62%
11,CCOC(=O)C1(C(=O)OCC)N=C(c2ccccc2)C=C1c1ccccc1,105%
12,COc1ccccc1N1C(=N)S/C(=C\c2ccc(OCc3ccccc3F)cc2)C1=O,95%
13,O=C(c1ccccc1)N(CCc1ccc(Cl)cc1)C(=S)N(C(=O)c1ccccc1)c1ccccc1,119%
14,COc1ccc(Nc2cc(C)nc(NCc3ccccc3)n2)cc1,63.9%
15,COc1ccc(C(=O)C2CC2c2ccc(Cl)cc2)cc1 (stereo not drawn),107%
16,CCOC(=O)c1c2c(c(C)n1Cc1ccc(OC)cc1)-c1oncc1CC2,138%
17,Cc1ccc2cc3c(N)c4c(C)ccc(C)c4nc3nc2c1,-80.6% (active)
18,O=C1Nc2ccccc2/C1=C/c1ccc[nH]1,114%
19,COc1ccc(Cn2cc(Cn3c(=O)c(-c4nc5ccccc5[nH]4)cc4ccccc43)nn2)c(OC)c1OC,50.1%
20,CCOc1cc2c(cc1OCC)C(c1cc(C)c(O)c(C)c1)NCC2 (stereo not drawn),107%
21,C=C(C)CCC(C)N1CCC(N2CCC(C(=O)NCCc3ccccc3)CC2)CC1 (stereo not drawn),90%
22,COc1ccc(/C=C2\SC(=Nc3ccccc3)NC2=O)cc1,-100% (active)
23,CN1C(=O)N(C)C2(c3ccccc3)OC(=S)NC12c1ccccc1 (stereo not drawn),102%
24,O=NN(Cc1cccnc1)C(=O)NC1CCCCC1,104%

# System: SK-MEL-2 melanoma
# Experiment: as above
# Conditions: 10 µM unless noted
row,SMILES,growth
1,O=C(NC(=S)Nc1cccc(NC(=S)NC(=O)c2ccccc2)c1)c1ccccc1,66.1%
2,COc1cc(C(=O)Nc2ccc(-c3nc4ccccc4[nH]3)cc2)cc(OC)c1OC,105%
3,CN(C)c1ccc(N=Cc2ccc(N3CCOCC3)cc2)cc1,67.2%
4,Cc1ccc(C)c(-c2csc(Nc3ccc(C)c(C)c3)n2)c1,31.6%
5,COc1ccc(-c2nsc3c2NC(=O)CC3c2ccsc2)cc1 (stereo not drawn),45.5%
6,O=C(NCCCN1CCC(N2CCCCC2)CC1)C1=Cc2cc(Br)ccc2OC1,35.5%
7,CN1CCN(Cc2ccc(C(=O)Nc3cncc(C#Cc4cnc5cccnn45)c3)cc2C(F)(F)F)CC1,31.8%
8,Cc1ccccc1CNC(=O)C1CN(c2ccc(Cl)cc2)N(c2ccc(Cl)cc2)C1=O (stereo not drawn),91.8%
9,Cc1sc2ncn(CC(=O)Nc3ccc(S(N)(=O)=O)cc3)c(=O)c2c1C,106%
10,Fc1cccc(COc2ccc(Nc3ncnc4onc(-c5ccccc5)c34)cc2)c1,35.9%
11,Clc1ncccc1Nc1ccc2nnc(-c3ccncc3)n2n1,109%
12,CCc1ccc(CNCC(O)c2ccccc2)cc1 (stereo not drawn),90.9%
13,COc1ccc2oc(=O)cc(Cn3cc(Cn4cnc5c4c(=O)n(C)c(=O)n5C)nn3)c2c1,106%
14,COc1ccc(N(C)c2nc(N)nc3sc4c(c23)CCCC4)cc1,16.6%
15,O=C(NCc1ccccc1)C1CN(c2ccc(Cl)cc2)N(c2ccc(Cl)cc2)C1=O (stereo not drawn),85.8%
16,COc1ccc(C2NCCc3c2[nH]c2ccccc32)cc1CN1CCN(c2ccc(F)cc2)CC1 (stereo not drawn),64.1%
17,CNCCNc1nc2ccccc2c2c(=O)c3cccc(OC)c3sc12,73.1%
18,COc1cc(/C=C/C(=O)c2ccc(Cl)cc2)cc(CN2CCCCC2)c1O,108%
19,COc1ccc(-n2c(C(O)c3ccccc3)nn(CN3CCOCC3)c2=S)cc1 (stereo not drawn),95.2%
20,O=C(c1nc2ccccc2[nH]1)C1C(c2cccc([N+](=O)[O-])c2)C2CC3CCCCC3N2[C@@]12C(=O)Nc1cc(Cl)ccc12 (stereo partly drawn),41.4%

row,SMILES,growth
1,NC(CCl)=NCCC[C@H](N)C(=O)O,93.3%
2,CCOC(=O)c1ccc2[nH]c(-c3ccccc3)cc(=O)c2c1,105%
3,COc1ccc(-c2nsc3c2NC(=O)CC3c2cccc(OC)c2)cc1 (stereo not drawn),34.1%
4,CCN(CC)CCCNc1ccnc2cc3ccccc3cc12,57%
5,Cn1cc([C@@H]2Nc3ccc4[nH]ncc4c3[C@H]3[C@H]4CCC(C4)[C@H]32)c(C(F)(F)F)n1,21.1%
6,CCOC(=O)C1(C(=O)OCC)N=C(c2ccccc2)C=C1c1ccccc1,82.8%
7,COc1ccccc1N1C(=N)S/C(=C\c2ccc(OCc3ccccc3F)cc2)C1=O,82.7%
8,O=C(c1ccccc1)N(CCc1ccc(Cl)cc1)C(=S)N(C(=O)c1ccccc1)c1ccccc1,117%
9,COc1ccc(Nc2cc(C)nc(NCc3ccccc3)n2)cc1,31.1%
10,COc1ccc(C(=O)C2CC2c2ccc(Cl)cc2)cc1 (stereo not drawn),89%
11,CCOC(=O)c1c2c(c(C)n1Cc1ccc(OC)cc1)-c1oncc1CC2,120%
12,Cc1ccc2cc3c(N)c4c(C)ccc(C)c4nc3nc2c1,-33.2% (active)
13,O=C1Nc2ccccc2/C1=C/c1ccc[nH]1,103%
14,COc1ccc(Cn2cc(Cn3c(=O)c(-c4nc5ccccc5[nH]4)cc4ccccc43)nn2)c(OC)c1OC,28%
15,CCOc1cc2c(cc1OCC)C(c1cc(C)c(O)c(C)c1)NCC2 (stereo not drawn),98.3%
16,C=C(C)CCC(C)N1CCC(N2CCC(C(=O)NCCc3ccccc3)CC2)CC1 (stereo not drawn),99.3%
17,COc1ccc(/C=C2\SC(=Nc3ccccc3)NC2=O)cc1,-84.8% (active)
18,CN1C(=O)N(C)C2(c3ccccc3)OC(=S)NC12c1ccccc1 (stereo not drawn),102%
19,O=NN(Cc1cccnc1)C(=O)NC1CCCCC1,119%
